Screening results as filed in PubChem BioAssay.
Compounds with a hit are over-represented: about 6.2% of the library has one in this group of screens.
VP16 counter: VP16 counterscreen qHTS for inhibitors of ROR gamma transcriptional activity. Potency, µM (titrated, usually from 53.6 µM), usual class: inhibitors. Drosophila S2 Gal4-VP16 UAS-luciferase, luminescence, 20 h. hit rate 3.5% among 310,000. AID 2546, 2010;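 also: Gal4-VP16 expression switched on by copper sulfate through the metallothionein promoter; nearly all actives have a fitted effect of over 50% in size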
KinaseGlo FLuc: Counterscreen for Luciferase (Kinase-Glo TM) Inhibition; Kinase-Glo luciferase, ATP luminescence, 8 min; Potency, µM (top dose mostly 38.3 µM), actives largely listed as inhibitors; hit rate 0.28% among 200,000; also: nearly all actives have a fitted effect of over 60% in size
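Substrate mix (final 50 mM imidazole pH 7.2, 50 mM KCl, 7 mM MgCl2, 10 uM ATP, 0.01% Tween 20, 0.05% BSA) plus pin-tool compound, then Kinase-Glo detection mix; 8 min ambient, luminescence read.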
RORgamma inh: qHTS for inhibitors of ROR gamma transcriptional activity. Potency, µM (highest dose often 53.6 µM), hits mostly inhibitors. Nuclear receptor ROR-gamma (Mus musculus), P51450. hit rate 5.4% among 310,000. Drosophila S2 Gal4-RORgamma UAS-luciferase reporter, 20 h. AID 2551, 2010; also: nearly all actives have a fitted effect of over 60% in size
Target sequence (P51450 whole entry, looked up, the tested form may be a part): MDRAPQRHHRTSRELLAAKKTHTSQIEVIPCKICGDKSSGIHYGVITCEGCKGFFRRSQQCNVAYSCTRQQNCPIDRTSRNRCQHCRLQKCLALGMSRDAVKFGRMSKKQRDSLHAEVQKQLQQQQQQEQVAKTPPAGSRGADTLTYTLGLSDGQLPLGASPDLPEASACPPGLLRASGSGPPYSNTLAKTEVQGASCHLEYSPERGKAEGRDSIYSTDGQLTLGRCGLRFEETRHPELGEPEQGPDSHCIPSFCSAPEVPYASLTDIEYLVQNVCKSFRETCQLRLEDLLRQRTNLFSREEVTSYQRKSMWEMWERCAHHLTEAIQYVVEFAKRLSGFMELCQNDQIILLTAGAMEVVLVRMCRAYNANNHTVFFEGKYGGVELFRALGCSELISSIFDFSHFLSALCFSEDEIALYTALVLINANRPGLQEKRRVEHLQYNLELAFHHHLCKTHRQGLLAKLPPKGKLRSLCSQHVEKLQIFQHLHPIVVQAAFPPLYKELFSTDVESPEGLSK
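Compounds are pin-transferred onto Drosophila Schneider cells expressing a copper-inducible Gal4–ROR gamma transactivation domain fusion. After 1 hr, copper sulfate is added to 700 uM final; luciferase is read 20 hr later.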
Each line names hits and unclear results; the compound was inactive in the other large screens. Calls follow the shape of the dose curve; as a rule, active = well fitted curve in the direction sought with a large enough effect; inconclusive = small, poorly fitted or top-dose-only effect, or another doubt; inactive = no such curve, though single readings can be large; an effect the other way counts as inactive or inconclusive.

COc1ccc(CNC(=O)N2CCN(c3ccccc3OC)CC2)cc1	none (no result: KinaseGlo FLuc)
COCCNC(=O)/C(C#N)=C\c1ccc(CNC(=O)C(=O)Nc2ccc(C)c(C)c2)o1	none
COc1cccc(C(=O)NC(C)CCc2ccccc2)c1 (configuration not stated)	none (no result: KinaseGlo FLuc)
COc1cccc(-c2nnc(NC(=O)c3ccc(S(=O)(=O)N4CC(C)OC(C)C4)cc3)o2)c1 (configuration not stated)	VP16 counter 1µM, RORgamma inh 0.56µM
Cc1ccc(CCNC(=O)C2CCCN(c3nc4ccccc4o3)C2)cc1 (configuration not stated)	none (no result: KinaseGlo FLuc)
Cc1cccc(C)c1NC(=O)CSc1nnc(-c2cccnc2)o1	none
S=C(NNc1ccnc2cc(Cl)ccc12)Nc1ccccc1Cl	VP16 counter inconclusive
Cc1cccc(C)c1NC(=S)NCCSc1ccc(Cl)cc1	VP16 counter inconclusive, RORgamma inh 2.5µM
O=C(Cc1cccs1)N/N=C/C=C/c1ccccc1[N+](=O)[O-]	none (no result: KinaseGlo FLuc)
NNc1nc2c(F)cc(F)cc2s1	VP16 counter 18µM, RORgamma inh inconclusive
c1ccc(Nc2nc3ccccc3o2)cc1	VP16 counter inconclusive, KinaseGlo FLuc 13µM, RORgamma inh inconclusive
CCOC(=O)c1ccc(NC(=O)CSc2nnc(CCc3ccc(C)o3)n2-c2ccccc2)cc1	VP16 counter 14µM, RORgamma inh inconclusive (no result: KinaseGlo FLuc)
COc1cc(-c2n[nH]c(=S)n2-c2ccccc2C(F)(F)F)cc(OC)c1OC	RORgamma inh inconclusive (no result: KinaseGlo FLuc)
CC(=O)N/C(=C\c1ccccc1)C(=O)OCc1cc(C)ccc1C	none (no result: KinaseGlo FLuc)
O=C1/C(=C/c2ccccc2)SC(=S)N1C1CCS(=O)(=O)C1 (configuration not stated)	VP16 counter inconclusive (no result: KinaseGlo FLuc)
COc1ccccc1OCc1n[nH]c(=S)n1Cc1ccccc1	none
C=C1CCC2C(CC2(C)C)C(=C)CC/C1=N/O (configuration not stated)	none
COc1ccccc1/C(O)=C(\C#N)c1nc2ccccc2[nH]1	RORgamma inh 1.4µM
Cc1cccc(NCc2ccccc2O)c1C	none
O=C1C2CC=CCC2C(=O)N1c1n[nH]c(-c2ccccc2)n1 (configuration not stated)	none
CCCCNCc1nc2ccccc2c(=O)[nH]1	VP16 counter inconclusive, RORgamma inh 10µM (no result: KinaseGlo FLuc)
Cc1cc([N+](=O)[O-])ccc1NC(=S)NC1CCCC1	none (no result: KinaseGlo FLuc)
O=C(NCCc1ccc(F)cc1)Nc1ccccc1Cl	none (no result: KinaseGlo FLuc)
O=C(Nc1ccccc1)C1=C[C@H](c2ccc3c(c2)OCO3)C[C@H](OCc2ccc(CO)cc2)O1	none (no result: KinaseGlo FLuc)
CC1=C(C(=O)Nc2cccc(C(=O)NC3CCCC(C)C3C)c2)SCCO1 (configuration not stated)	none (no result: KinaseGlo FLuc)
CC1CN(S(=O)(=O)c2ccc(C(=O)Nc3nnc(-c4ccco4)o3)cc2)CC(C)O1 (configuration not stated)	VP16 counter 3.2µM, RORgamma inh 1µM
C/C(=N\NC(=O)c1ccc(C)cc1)c1c(C)[nH]n(-c2ccccc2)c1=O	VP16 counter 1.58µM, RORgamma inh 1.26µM (no result: KinaseGlo FLuc)
S=C(NCCCCc1ccccc1)NCc1ccccc1	VP16 counter inconclusive, RORgamma inh 16µM (no result: KinaseGlo FLuc)
CN(C(=O)Nc1cnccc1C(F)(F)F)C1CCCCC1	none (no result: KinaseGlo FLuc)
COc1cc(S(=O)(=O)N2CCOCC2)ccc1N	none
COc1ccc2c(Cl)c(C(N)=O)sc2c1	none
CCCCNC(=S)N/N=C/c1sccc1C	RORgamma inh 1.1µM
Cc1cc(C)n2c(SCC(=O)N(CC(C)C)c3c(N)n(CC(C)C)c(=O)[nH]c3=O)nnc2n1	none
CC(=O)N1N=C(c2ccco2)CC1c1cccs1 (configuration not stated)	none
Cc1ccc(NCc2n[nH]c(=S)n2Cc2ccccc2)cc1Cl	VP16 counter inconclusive, RORgamma inh 4µM
Clc1ncc(Cn2cccn2)s1	none
C[C@H](N)C(=O)NCC(=O)N[C@H]1CSSC[C@@H](C(=O)O)NC(=O)[C@H](CO)NC(=O)[C@H]([C@@H](C)O)NC(=O)[C@H](Cc2ccccc2)NC(=O)[C@H]([C@@H](C)O)NC(=O)[C@H](CCCCN)NC(=O)[C@@H](Cc2c[nH]c3ccccc23)NC(=O)[C@H](Cc2ccccc2)NC(=O)[C@H](Cc2ccccc2)NC(=O)[C@H](CC(N)=O)NC(=O)[C@H](CCCCN)NC1=O	none (no result: KinaseGlo FLuc)
Fc1cccc(Nc2ncnc3c2cnn3-c2ccccc2)c1	RORgamma inh inconclusive (no result: KinaseGlo FLuc)
